RGS4 inh – human RGS4 inhibition; P49798; Transcreener GDP fluorescence polarization, RGS4-accelerated GTP hydrolysis; Potency, µM (doses to about 114 µM), for the others: at the top dose activity change, negative = inhibition, most hits filed as inhibitors; actives 0.039% (n = 390,000); AID 504845; also: nearly all actives have a fitted effect of over 75% in size
Target sequence (P49798 whole entry, looked up): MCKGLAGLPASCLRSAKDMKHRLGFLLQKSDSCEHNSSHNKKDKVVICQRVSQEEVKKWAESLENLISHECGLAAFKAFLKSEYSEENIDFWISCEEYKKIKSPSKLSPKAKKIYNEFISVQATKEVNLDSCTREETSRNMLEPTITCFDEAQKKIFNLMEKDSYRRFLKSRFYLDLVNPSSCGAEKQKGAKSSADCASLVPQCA
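MLSMR compounds (23 nl, pin-transferred) preincubated 10 min at room temperature with a 500nM (2x) first reagent, then RGS4 at 900nM (2x) plus Transcreener GDP mix added; fluorescence polarization (620/688 nm) read before and after 90 min at 30 °C.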
TrxR1 substrate – is turned over as a substrate by rat TrxR1; O89049; purified TrxR1 substrate turnover, NADPH consumption readout; Potency, µM (doses to about 114 µM), for the others: top-dose activity change, negative = substrate turnover; actives 0.01% (n = 390,000); AID 588456; also: nearly all actives have a fitted effect of over 50% in size
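Rat TrxR1, dispensed at 90 nM, was prereduced with 400 uM NADPH (final) for 5 min at ~22 deg C, then incubated with compound 15 min before 400 uM selenite. A first-read NADPH fluorescence drop versus no-compound background flagged substrates.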
IDH1 R132H inh – blocks human mutant IDH1 R132H enzyme | AID 602179 | actives 0.093% (n = 390,000) | O75874 | Potency, µM (doses to about 76.6 µM), inactives show at the top dose activity change, negative = inhibition, actives largely listed as inhibitors | IDH1-R132H enzyme, NADPH consumption, diaphorase/resazurin fluorescence; also: nearly all actives have a fitted effect of over 65% in size
Target sequence (O75874 whole entry R132H, stated change not applied): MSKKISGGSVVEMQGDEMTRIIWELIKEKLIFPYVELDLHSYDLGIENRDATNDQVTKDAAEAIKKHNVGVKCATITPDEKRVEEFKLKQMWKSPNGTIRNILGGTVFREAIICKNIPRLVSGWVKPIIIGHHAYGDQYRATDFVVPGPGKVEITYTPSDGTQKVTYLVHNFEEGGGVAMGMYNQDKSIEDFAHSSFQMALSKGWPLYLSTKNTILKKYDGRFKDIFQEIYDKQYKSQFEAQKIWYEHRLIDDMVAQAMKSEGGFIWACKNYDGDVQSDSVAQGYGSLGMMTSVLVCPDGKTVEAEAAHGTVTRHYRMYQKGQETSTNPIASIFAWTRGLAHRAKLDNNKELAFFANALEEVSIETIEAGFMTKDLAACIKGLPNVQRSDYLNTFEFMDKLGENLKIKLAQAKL
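IDH1-R132H (0.5 ug/mL dispensed) in pH 7.5 Tris buffer was preincubated 30 min with compound, then given a substrate mix of 0.016 mM NADPH and 2 mM alpha-KG for 80 min at room temperature; remaining NADPH was read by diaphorase/resazurin fluorescence.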
Eya2 phos inh – inhibitors of human Eya2 phosphatase activity; recombinant Eya2, OMFP fluorescence dephosphorylation (OMFP is methylfluorescein phosphate); Potency, µM (doses to about 76.9 µM), for inactives: top-dose activity, negative = inhibition, actives largely listed as inhibitors; actives 0.006% (n = 330,000)
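Eya2 (0.2 uM) preincubated 10 min at ambient with compound, then OMFP substrate added at 50 uM; 10 min reaction in 50 mM HEPES pH 7.5, 50 mM NaCl, 5 uM MgCl2, 0.05% BSA, 1 mM DTT. Fluorescence read at Ex 485/Em 525 nm.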
TrxR1 inh – blocks rat thioredoxin reductase 1 | recombinant rTrxR1, NADPH fluorescence consumption, selenite substrate | O89049 | actives 1% (n = 390,000) | Potency, µM (highest dose often 114 µM), for the others: at the top dose activity change, negative = inhibition, most hits filed as inhibitors; also: nearly all actives have a fitted effect of over 65% in size
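Rat TrxR1 (90 nM in the dispensed reagent) was pre-reduced with 400 uM NADPH for 5 min at room temperature, then incubated with compound for 15 min. After 400 uM selenite was added, NADPH fluorescence (Ex 340/Em 450 nm) was followed for 8 min.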
Numbers without * were called inactive; ? = inconclusive; . = no result shown; [ ] = another dose, or the depositor's remark. This is a sample that favours compounds with a hit; in the whole collection about 1.1% have one here. Calls follow the shape of the dose curve; as a rule, active = well fitted curve in the direction sought with a large enough effect; inconclusive = small, poorly fitted or top-dose-only effect, or another doubt; inactive = no such curve, though single readings can be large; an effect the other way counts as inactive or inconclusive. % is scaled to controls: 0 for no effect and ±100 for the full control effect; potency is read from the fitted curve at half-maximal effect.

SMILES	RGS4 inh	TrxR1 substrate	IDH1 R132H inh	Eya2 phos inh	TrxR1 inh
COC(=O)c1sc(NC(=O)c2ccc([N+](=O)[O-])o2)c(C#N)c1C	-4%	?	3%	-2%	14µM*
COc1ccc(NC(=O)CCS(=O)(=O)c2cccc3nonc23)cc1	4%	5%[57.1 µM]	11%	?	-37%
CCOC(=O)C(=Cc1cc(=O)c(OC)co1)C(=O)OCC	?	2%	8%	3%	3.5µM*
O=c1c(C(c2ccc(Cl)cc2)c2c(O)nc3n(c2=O)CCS3)c(O)nc2n1CCS2	11%	4%	3%	1%	10µM*
COC(=O)c1ccc(NCc2c(O)ccc(O)c2Br)cc1Cl	-52%	-9%	0%	.	32µM*
NC(=O)CN1CCCN(S(=O)(=O)c2ccc(Br)cc2)CC1	-47%	16%	5%	-2%	20µM*
Cc1cc(=O)[nH]c(SCC(=O)NC2CCCc3ccccc32)n1 (stereo unspecified)	-8%	17%	-1%	4%	47%
O=[N+]([O-])c1ccc(S(=O)(=O)Nc2nnc(C(F)(F)F)s2)cc1	?	-13%	16%	-3%	6.3µM*
COc1ccc(-c2oc(=O)c3cc(OC)c(OC)cc3c2-c2ccc3c(c2)OCO3)cc1	10%	11%[57.1 µM]	21%	7%	38%
COc1ccc(Nc2nc(N3CCOCC3)nc(N3CCOCC3)n2)c(OC)c1	5%	-3%	0%	-4%	12%
CN(C(=O)c1ccno1)c1nnc(-c2ccccn2)s1	-27%	134%	-2%	-3%	20µM*
O=C(NCc1ccco1)/C(=C\c1ccco1)NC(=O)c1ccc(Br)o1	-7%	-11%[57.1 µM]	6%	2%	7%[57.1 µM]
COC(=O)C1=C(C)N(c2ccc(C(=O)OC)cc2)C(=O)C1	33%	7%[57.1 µM]	-4%	23%	-26%[57.1 µM]
Cc1ccc(N2C(=O)CC(Sc3ccccc3C(=O)O)C2=O)cc1 (stereo unspecified)	-28%	-6%	-1%	-5%	?
Cc1cc2c(cc1C)N(C(=O)CCl)CCN2C(=O)CCl	-46%	2%[57.1 µM]	-2%	.	1.1µM*
O=C1CC(c2ccco2)Sc2nc3ccccc3n21 (stereo unspecified)	?	3%	-5%	1%	13µM*
Cc1ccccc1CS(=O)(=O)c1ccc(C(=O)N2CCOCC2)cc1[N+](=O)[O-]	-49%	5%	-1%	5%	3%
Cc1ccc(-c2nc(CS(=O)CC(=O)N3CCN(c4ccc(F)cc4)CC3)c(C)o2)cc1 (stereo unspecified)	-27%	7%	13%	-1%	?
c1ccc(-c2nc3c([nH]2)CCc2nonc2-3)cc1	-31%	5%	7%	-8%	-39%
C[C@H]1C[C@H]2[C@@H]3CCC4=CC(=O)C=C[C@]4(C)[C@@]3(F)[C@@H](O)C[C@]2(C)[C@@]1(O)C(=O)CO	-7%	5%	-4%	.	12%
Cn1cnc([N+](=O)[O-])c1Oc1cccc(O)c1	-16%	-11%	-3%	-5%	25µM*
CCOc1ccc(NC(=O)CSc2ccc(-c3ccco3)nn2)cc1	-16%	4%	-1%	-7%	?
O=C(/C=C/c1ccc([N+](=O)[O-])cc1)Oc1ccc(/C=N/NC(=O)c2ccncc2)cc1	?	-5%	-12%	-2%	35µM*
COc1ccccc1C(=O)NC(=S)Nc1cccc2cc(O)ccc12	-2%	-5%	-3%	.	?
O=C1/C(=C\c2ccco2)CCC/C1=C\c1ccco1	?	-6%	0%	6%	2.2µM*
SMILES	RGS4 inh	TrxR1 substrate	IDH1 R132H inh	Eya2 phos inh	TrxR1 inh
O=S(=O)(c1cccc(-c2n[nH]c(=S)n2-c2ccc(OC(F)(F)F)cc2)c1)N1CCOCC1	-38%	0%	-1%	-23%	-20%
COc1ccc(C2C(C#N)=C(N)Oc3cc(O)ccc32)cc1C (stereo unspecified)	-22%	-1%	8%	14%	16µM*
Cc1ccc(NC(=O)CN2CCCN(S(=O)(=O)c3ccc(Br)s3)CC2)cc1	-34%	-9%	2%	-36%	71µM*
CCCOC(=O)CC1C(=O)NCCN1Cc1cc(OC)cc(OC)c1 (stereo unspecified)	3%	7%[57.1 µM]	0%	0%	9%[57.1 µM]
COc1cccc(C(=O)C(C#N)=C(SC)SC)c1	?	-1%	-2%	13%	20µM*
CCCCC/C=C\C/C=C\CCCCCCCC(=O)O[C@@H](CO)COC(=O)CCCCCCCCCCCCCCCCC	2.7µM*	.	.	.	.
COCCn1c(SCC(=O)NC2CCCCC2C)nnc1-c1ccncc1 (stereo unspecified)	-1%	-7%	-4%	-3%	14%
C=C(CC)C(=O)c1ccc(OCC(=O)O)c(Cl)c1Cl	?	6%	?	-3%	40µM*
O=C(CSc1nc2nc(-c3cccs3)cc(C(F)(F)F)c2c(=O)[nH]1)C(F)(F)F	-35%	609%	19%	10%	35µM*
Cc1ccc(/C=C/C(=O)Nc2nn[nH]n2)o1	-14%	-19%	-2%	6%	50µM*
CCCCn1nnc(NC(=S)NC(=O)c2ccc(OCC)c([N+](=O)[O-])c2)n1	?	4%	3%	5%	79µM*
CN(C)c1ccc(/C=C/c2sc3ccccc3[n+]2Cc2ccccc2)cc1	.	-2%	.	.	-7%
O=C(NC(=S)Nc1cccc2cc(O)ccc12)c1ccccc1Br	?	-4%	9%	-18%	50µM*
O=C(COC(=O)CCc1c[nH]c2ccccc12)NCCc1ccccc1	12%	-16%	2%	-9%	-16%
COC(=O)c1cc2sc(Cl)cc2n1CC(=O)Nc1cc(OC)cc(OC)c1	23%	-1%	0%	.	9%
Cc1onc(-c2c(Cl)cccc2Cl)c1C(=O)NN1CCCCCC1	-1%	8%	9%	16%	10%[57.1 µM]
O=C(c1cccn1-c1nnc(N2CCCC2)s1)N1CCN(c2ccc(F)cc2)CC1	-26%	-2%[57.1 µM]	19%	.	12%[57.1 µM]
COc1ccc(C(O)(CCc2ccccc2)CCN2CCCCC2)cc1 (stereo unspecified)	-2%	7%[57.1 µM]	0%	-4%	8.9µM*
O=C(O)Cc1ccc2ccc3ccccc3c2c1	-4%	10%	2%	.	15%
COc1cccc2cc(C(=O)C3=C(O)C(=O)N(CCN4CCOCC4)C3c3ccc(C)o3)oc12 (stereo unspecified)	-16%	-12%	9%	-16%	79µM*
Cc1nc(NC(=O)C2CC2)sc1C(=O)N(C)C	-3%	-1%	1%	6%	12%
COc1ccc(N2C(=O)CC(NCCNc3ccc([N+](=O)[O-])cn3)C2=O)cc1 (stereo unspecified)	2%	-6%	1%	3%	14µM*
